# Experimental data: the supplement of paper PMC8728848
# Only a selection was taken, and the strongest signals are over-represented in it overall.
# B1: SBD-G4S3-SBD (protein)
# chain: MASIPSSASVQLDSYNYDGSTFSGKIYVKNIAYSKKVTVVYADGSDNWNNNGNIIAASFSGPISGSNYEYWTFSASVKGIKEFYIKYEVSGKTYYDNNNSANYQVSTGGGGSGGGGSGGGGSEFASIPSSASVQLDSYNYDGSTFSGKIYVKNIAYSKKVTVVYADGSDNWNNNGNIIAASFSGPISGSNYEYWTFSASVKGIKEFYIKYEVSGKTYYDNNNSANYQVST
# Tests used:
# Assay in all cases: glycan array binding signal (z-score within array); higher = stronger binding
# Conditions in all cases: glycan notation: IUPAC condensed, linker removed
# [1] = molecular target: Fuc(a1-2)Gal(b1-3)GalNAc(a1-3)[Fuc(a1-2)]Gal(b1-4)GlcNAc
# How it was run: (§1)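 Arrays were curated from the Consortium for Functional Glycomics database, 3228 in total, and kept only where the protein sequence was available. Binding is expressed as a within-array Z-score. This score was averaged across arrays of the same protein sequence at different concentrations or buffers and across linkers, and negative values can be read as non-binding.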
# [2] = molecular target: Fuc(a1-2)Gal(b1-4)GlcNAc(b1-3)Gal(b1-4)GlcNAc(b1-2)Man(a1-3)[Fuc(a1-2)Gal(b1-4)GlcNAc(b1-3)Gal(b1-4)GlcNAc(b1-2)Man(a1-6)]Man(b1-4)GlcNAc(b1-4)GlcNAc
# How it was run: as §1
# [3] = molecular target: Fuc(a1-2)[Gal(a1-3)]Gal(b1-4)[Fuc(a1-3)]GlcNAc(b1-3)GalNAc
# How it was run: as §1
# [4] = molecular target: Fuc(a1-2)[GalNAc(a1-3)]Gal(b1-3)GalNAc(a1-3)[Fuc(a1-2)]Gal(b1-4)GlcNAc
# How it was run: as §1
# [5] = molecular target: Fuc(a1-2)[GalNAc(a1-3)]Gal(b1-4)GlcNAc(b1-2)Man(a1-3)[Fuc(a1-2)[GalNAc(a1-3)]Gal(b1-4)GlcNAc(b1-2)Man(a1-6)]Man(b1-4)GlcNAc(b1-4)GlcNAc
# How it was run: as §1
# [6] = molecular target: Fuc(a1-2)[GalNAc(a1-3)]Gal(b1-4)[Fuc(a1-3)]GlcNAc(b1-3)GalNAc
# How it was run: as §1
# [7] = molecular target: Fuc(a1-3)[Gal(b1-4)]Glc6S
# How it was run: as §1
# [8] = molecular target: Fuc(a1-3)[Gal(b1-4)]GlcNAc
# How it was run: as §1
# [9] = molecular target: Gal(a1-3)Gal(b1-3)[Fuc(a1-4)]GlcNAc(b1-2)Man(a1-3)[Gal(a1-3)Gal(b1-3)[Fuc(a1-4)]GlcNAc(b1-2)Man(a1-6)]Man(b1-4)GlcNAc(b1-4)GlcNAc
# How it was run: as §1
# [10] = molecular target: Gal(a1-3)Gal(b1-4)[Fuc(a1-3)]GlcNAc(b1-2)Man(a1-3)[Gal(a1-3)Gal(b1-4)[Fuc(a1-3)]GlcNAc(b1-2)Man(a1-6)]Man(b1-4)GlcNAc(b1-4)GlcNAc
# How it was run: as §1
# [11] = molecular target: Gal(b1-3)GalNAc(b1-3)Gal(a1-4)Gal(b1-4)Glc
# How it was run: as §1
# [12] = molecular target: Gal(b1-3)GalNAc(b1-4)[Neu5Ac(a2-3)]Gal(b1-4)Glc
# How it was run: as §1
# [13] = molecular target: Gal(b1-3)GlcNAc(b1-2)Man(a1-3)[Gal(b1-3)GlcNAc(b1-2)Man(a1-6)]Man(b1-4)GlcNAc(b1-4)GlcNAc
# How it was run: as §1
# [14] = molecular target: Gal(b1-3)GlcNAc(b1-3)Gal(b1-4)GlcNAc(b1-6)[Gal(b1-3)GlcNAc(b1-3)]Gal(b1-4)Glc
# How it was run: as §1
# Gal(b1-3)GlcNAc6S = molecular target: Gal(b1-3)GlcNAc6S
# How it was run: as §1
# [15] = molecular target: Gal(b1-3)[Fuc(a1-4)]GlcNAc(b1-6)GalNAc
# How it was run: as §1
# [16] = molecular target: Gal(b1-3)[GlcNAc(b1-6)]GalNAc
# How it was run: as §1
# [17] = molecular target: Gal(b1-3)[Neu5Ac(a2-6)]GlcNAc(b1-4)Gal(b1-4)Glc
# How it was run: as §1
# [18] = molecular target: Gal(b1-4)GlcNAc(b1-2)Man(a1-3)[Man(a1-6)]Man(b1-4)GlcNAc(b1-4)GlcNAc
# How it was run: as §1
# [19] = molecular target: Gal(b1-4)GlcNAc(b1-2)[Gal(b1-4)GlcNAc(b1-6)]Man(a1-6)[Gal(b1-4)GlcNAc(b1-2)Man(a1-3)]Man(b1-4)GlcNAc(b1-4)[Fuc(a1-6)]GlcNAc
# How it was run: as §1
# [20] = molecular target: Gal(b1-4)GlcNAc(b1-3)Gal(b1-3)GalNAc
# How it was run: as §1
# [21] = molecular target: Gal(b1-4)GlcNAc(b1-3)Gal(b1-4)GlcNAc(b1-3)Gal(b1-4)GlcNAc(b1-2)Man(a1-3)[Gal(b1-4)GlcNAc(b1-3)Gal(b1-4)GlcNAc(b1-3)Gal(b1-4)GlcNAc(b1-2)Man(a1-6)]Man(b1-4)GlcNAc(b1-4)GlcNAc
# How it was run: as §1
# [22] = molecular target: Gal(b1-4)GlcNAc(b1-3)Gal(b1-4)GlcNAc(b1-3)Gal(b1-4)GlcNAc(b1-3)Gal(b1-4)GlcNAc(b1-2)Man(a1-3)[Gal(b1-4)GlcNAc(b1-3)Gal(b1-4)GlcNAc(b1-3)Gal(b1-4)GlcNAc(b1-3)Gal(b1-4)GlcNAc(b1-2)Man(a1-6)]Man(b1-4)GlcNAc(b1-4)[Fuc(a1-6)]GlcNAc
# How it was run: as §1
# [23] = molecular target: Gal(b1-4)GlcNAc(b1-3)Gal(b1-4)GlcNAc(b1-3)Gal(b1-4)GlcNAc(b1-3)Gal(b1-4)GlcNAc(b1-3)Gal(b1-4)GlcNAc(b1-2)[Gal(b1-4)GlcNAc(b1-3)Gal(b1-4)GlcNAc(b1-3)Gal(b1-4)GlcNAc(b1-3)Gal(b1-4)GlcNAc(b1-3)Gal(b1-4)GlcNAc(b1-6)]Man(a1-6)[Gal(b1-4)GlcNAc(b1-3)Gal(b1-4)GlcNAc(b1-3)Gal(b1-4)GlcNAc(b1-3)Gal(b1-4)GlcNAc(b1-3)Gal(b1-4)GlcNAc(b1-2)Man(a1-3)]Man(b1-4)GlcNAc(b1-4)[Fuc(a1-6)]GlcNAc
# How it was run: as §1
# Gal(b1-4)GlcNAc6P = molecular target: Gal(b1-4)GlcNAc6P
# How it was run: as §1
# Gal(b1-6)Gal = molecular target: Gal(b1-6)Gal
# How it was run: as §1
# Gal3S(b1-3)GalNAc = molecular target: Gal3S(b1-3)GalNAc
# How it was run: as §1
# Gal3S(b1-3)GlcNAc = molecular target: Gal3S(b1-3)GlcNAc
# How it was run: as §1
# Gal6S(b1-4)GlcNAc = molecular target: Gal6S(b1-4)GlcNAc
# How it was run: as §1
# [24] = molecular target: GalNAc(a1-3)GalNAc(b1-3)Gal(a1-4)Gal(b1-4)Glc
# How it was run: as §1
# [25] = molecular target: GalNAc(b1-3)Gal(a1-4)Gal(b1-4)GlcNAc
# How it was run: as §1
# [26] = molecular target: Glc(a1-4)Glc(a1-4)Glc(a1-4)Glc
# How it was run: as §1
# [27] = molecular target: GlcNAc(b1-2)[GlcNAc(b1-4)]Man(a1-3)[GlcNAc(b1-4)][GlcNAc(b1-2)[GlcNAc(b1-6)]Man(a1-6)]Man(b1-4)GlcNAc(b1-4)[Fuc(a1-6)]GlcNAc
# How it was run: as §1
# [28] = molecular target: GlcNAc(b1-3)Gal(b1-4)GlcNAc(b1-3)Gal(b1-4)GlcNAc(b1-2)[GlcNAc(b1-3)Gal(b1-4)GlcNAc(b1-3)Gal(b1-4)GlcNAc(b1-6)]Man(a1-6)[GlcNAc(b1-3)Gal(b1-4)GlcNAc(b1-3)Gal(b1-4)GlcNAc(b1-2)Man(a1-3)]Man(b1-4)GlcNAc(b1-4)[Fuc(a1-6)]GlcNAc
# How it was run: as §1
# [29] = molecular target: GlcNAc(b1-3)Gal(b1-4)GlcNAc(b1-6)[GlcNAc(b1-3)]Gal(b1-4)GlcNAc
# How it was run: as §1
# [30] = molecular target: Man(a1-3)[Man(a1-6)]Man(a1-6)[Man(a1-3)]Man
# How it was run: as §1
# [31] = molecular target: Man(a1-3)[Man(a1-6)]Man(a1-6)[Man(a1-3)]Man(b1-4)GlcNAc(b1-4)GlcNAc
# How it was run: as §1
# [32] = molecular target: Neu5Ac(a2-3)Gal(b1-3)GlcNAc(b1-4)Gal(b1-4)Glc
# How it was run: as §1
# Neu5Ac(a2-3)Gal(b1-4)Glc = molecular target: Neu5Ac(a2-3)Gal(b1-4)Glc
# How it was run: as §1
# [33] = molecular target: Neu5Ac(a2-3)Gal(b1-4)GlcNAc(b1-3)GalNAc
# How it was run: as §1
# [34] = molecular target: Neu5Ac(a2-3)Gal(b1-4)[Fuc(a1-3)]GlcNAc(b1-6)[Gal(b1-3)]GalNAc
# How it was run: as §1
# [35] = molecular target: Neu5Ac(a2-6)Gal(b1-4)GlcNAc(b1-2)Man(a1-3)[Man(a1-6)]Man(b1-4)GlcNAc(b1-4)GlcNAc
# How it was run: as §1
# [36] = molecular target: Neu5Ac(a2-6)Gal(b1-4)GlcNAc(b1-3)Gal(b1-4)GlcNAc(b1-6)[Gal(b1-3)]GalNAc
# How it was run: as §1
# [37] = molecular target: Neu5Ac(a2-6)GalNAc(b1-4)GlcNAc6S
# How it was run: as §1
# [38] = molecular target: Neu5Ac(a2-8)Neu5Ac(a2-8)Neu5Ac
# How it was run: as §1
# [39] = molecular target: Neu5Gc(a2-3)Gal(b1-3)[Fuc(a1-4)]GlcNAc
# How it was run: as §1
# [40] = molecular target: Neu5Gc(a2-3)Gal(b1-4)GlcNAc
# How it was run: as §1
binder,measurement,setting,value
B1,glycan array binding signal (z-score),[1],-0.396
same,glycan array binding signal (z-score),[2],-0.362
same,glycan array binding signal (z-score),[3],0.033
same,glycan array binding signal (z-score),[4],1.17
same,glycan array binding signal (z-score),[5],6.16
same,glycan array binding signal (z-score),[6],4.46
same,glycan array binding signal (z-score),[7],2
same,glycan array binding signal (z-score),[8],-0.355
same,glycan array binding signal (z-score),[9],7.53
same,glycan array binding signal (z-score),[10],0.036
same,glycan array binding signal (z-score),[11],-0.324
same,glycan array binding signal (z-score),[12],-0.263
same,glycan array binding signal (z-score),[13],4.15
same,glycan array binding signal (z-score),[14],-0.42
same,glycan array binding signal (z-score),Gal(b1-3)GlcNAc6S,-0.404
same,glycan array binding signal (z-score),[15],4.38
same,glycan array binding signal (z-score),[16],-0.371
same,glycan array binding signal (z-score),[17],-0.092
same,glycan array binding signal (z-score),[18],-0.387
same,glycan array binding signal (z-score),[19],4.53
same,glycan array binding signal (z-score),[20],-0.052
same,glycan array binding signal (z-score),[21],1.38
same,glycan array binding signal (z-score),[22],7.46
same,glycan array binding signal (z-score),[23],8.43
same,glycan array binding signal (z-score),Gal(b1-4)GlcNAc6P,-0.348
same,glycan array binding signal (z-score),Gal(b1-6)Gal,-0.136
same,glycan array binding signal (z-score),Gal3S(b1-3)GalNAc,-0.369
same,glycan array binding signal (z-score),Gal3S(b1-3)GlcNAc,-0.406
same,glycan array binding signal (z-score),Gal6S(b1-4)GlcNAc,4.01
same,glycan array binding signal (z-score),[24],-0.403
same,glycan array binding signal (z-score),[25],-0.37
same,glycan array binding signal (z-score),[26],5.44
same,glycan array binding signal (z-score),[27],-0.39
same,glycan array binding signal (z-score),[28],-0.26
same,glycan array binding signal (z-score),[29],-0.406
same,glycan array binding signal (z-score),[30],-0.125
same,glycan array binding signal (z-score),[31],-0.351
same,glycan array binding signal (z-score),[32],-0.389
same,glycan array binding signal (z-score),Neu5Ac(a2-3)Gal(b1-4)Glc,-0.399
same,glycan array binding signal (z-score),[33],-0.327
same,glycan array binding signal (z-score),[34],4.53
same,glycan array binding signal (z-score),[35],0.556
same,glycan array binding signal (z-score),[36],-0.221
same,glycan array binding signal (z-score),[37],-0.365
same,glycan array binding signal (z-score),[38],-0.377
same,glycan array binding signal (z-score),[39],-0.366
same,glycan array binding signal (z-score),[40],-0.326
